STK33 kin inh: human STK33 kinase inhibition. Q9BYT3. ADP-Glo luminescence, MBP substrate. inhibition, % at 12.5 µM. 0.44% of 27,000 active; in the data active = inhibition above about 20%
mut p53 react: mutant p53 pathway reactivation | 1.5% of 28,000 active | SW480 PUMA-promoter luciferase | activation, % at 9.98 µM; in the data active = activation above about 52%
ID4 binder: binds human ID4 protein on microarray; 1.2% of 31,000 active; AID 624137; calls only; small molecule microarray, Flag-ID4 binding, fluorescence F/B; P47928; call rule not given here;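 also: a binder raises fluorescence above local background on the spot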
Of the large screens only hits and unclear results are named; the others gave an inactive call. Only some compounds are listed: those with a hit (about 2% of all), similar ones and a draw of the others.

COc1ccc(S(=O)(=O)N(C)CC(=O)Nc2ccc(Br)cc2F)cc1C	none
COC(=O)c1ccccc1NC(=O)CSc1nc2c(cc1C#N)CCCCC2	STK33 kin inh inconclusive
CCOCCCNc1nc2c([nH]1)c(=O)n(C)c(=O)n2C	none
CSc1ccccc1NC(=O)CSc1nnnn1-c1ccccc1F	none
Cc1c(C(=O)Nc2nnc(SC/C=C/c3ccccc3)s2)oc2ccccc12	mut p53 react 54.0
CC(=O)Nc1ccccc1C(=O)OCc1cccc(C(=O)c2ccccc2)c1	mut p53 react 94.2

From PubChem BioAssay
